Screens deposited in PubChem by National Center for Advancing Translational Sciences (NCATS).
SMN2 splice enh – enhancers of SMN2 splice variant expression. HEK293 SMN2-luciferase splicing reporter, luminescence, 30-36 h. Potency, µM (doses to about 46.1 µM), without a hit: at the top dose activity change, positive = activation, actives largely listed as activators. actives 2.8% (n = 210,000). AID 1458; further: % of control where 0% means no effect; nearly all actives have a fitted effect of over 55% in size
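HEK293 cells carry an SMN2 […]–luciferase reporter in which exon 7 inclusion puts luciferase in frame. Cells were plated 10-12 h before compound addition, then incubated 30-36 h at 37C. ONE-Glo luminescence was read; sodium butyrate at 4.5 mM final served as control.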
NPC1 prom act – activators of NPC1 promoter | Huh7 NPC1 promoter luciferase reporter, 24 h | Potency, µM (top dose mostly 9.22 µM), for the others: top-dose activation, hits mostly activators | actives 2.4% (n = 320,000); further: % of control where 0% means no effect; nearly all actives have a fitted effect of over 60% in size
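Stable NPC1-promoter luciferase Huh7 line; cpd (DMSO) 24 h, 37 °C, 5% CO2; Amplite luciferase reagent 10 min RT; luminescence readout. qHTS format.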
Luc counter – blocks Kinase-Glo luciferase, a counter-screen artifact; Q27757; Kinase-Glo luciferase, ATP luminescence, 8 min; Potency, µM (top dose mostly 38.3 µM), without a hit: top-dose activity change, negative = inhibition, most hits filed as inhibitors; actives 0.28% (n = 200,000); further: on the % scale 0 is the no-effect control and ±100 the full control effect; nearly all actives have a fitted effect of over 60% in size
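Compound is pinned into ATP-containing buffer (10 uM ATP, imidazole pH 7.2, 7 mM MgCl2). Kinase-Glo luciferase reagent is then added. Light output is recorded following an 8-min room-temperature incubation.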
ELG1 genotox – inducers of genotoxicity in HEK293T ELG1-luciferase cells; HEK293T ELG1-luciferase reporter, luminescence, 16 h; actives 1.3% (n = 330,000); Potency, µM (doses to about 46 µM), for the others: at the top dose activity change, positive = activation, hits mostly activators; AID 504466; further: % of control where 0% means no effect; nearly all actives have a fitted effect of over 60% in size
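Screening used a luciferase reporter fused to human ELG1 in HEK293T cells. Luminescence was read on a CCD plate imager after 16 hr exposure and 30 min ONE-Glo incubation.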
Rab9 promoter act – activators of Rab9 promoter | Huh7 Rab9 promoter-luciferase reporter, luminescence, 24 h | AID 485297 | Potency, µM (highest dose often 9.22 µM), without a hit: at the top dose activation, negative = inhibition, hits mostly activators | actives 2.8% (n = 320,000); further: % of control where 0% means no effect; nearly all actives have a fitted effect of over 60% in size
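Measured in stably transfected Huh7 cells bearing a Rab9 promoter–luciferase construct: 24 h compound treatment at 37 °C, followed by luminescence detection.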
FLuc counter – counter-screen for miR-21 project: firefly luciferase inhibitors or activators. P08659. Potency, µM (doses to about 57.5 µM), inactives show at the top dose activity change, negative = inhibition, most hits filed as inhibitors. actives 6.9% (n = 360,000). AID 588342. purified FLuc, Km substrates, luminescence inhibition;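 further: plate controls were vehicle for no effect and reference inhibitor for full effect; nearly all actives have a fitted effect of over 55% in size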
Target sequence (P08659 whole entry, looked up): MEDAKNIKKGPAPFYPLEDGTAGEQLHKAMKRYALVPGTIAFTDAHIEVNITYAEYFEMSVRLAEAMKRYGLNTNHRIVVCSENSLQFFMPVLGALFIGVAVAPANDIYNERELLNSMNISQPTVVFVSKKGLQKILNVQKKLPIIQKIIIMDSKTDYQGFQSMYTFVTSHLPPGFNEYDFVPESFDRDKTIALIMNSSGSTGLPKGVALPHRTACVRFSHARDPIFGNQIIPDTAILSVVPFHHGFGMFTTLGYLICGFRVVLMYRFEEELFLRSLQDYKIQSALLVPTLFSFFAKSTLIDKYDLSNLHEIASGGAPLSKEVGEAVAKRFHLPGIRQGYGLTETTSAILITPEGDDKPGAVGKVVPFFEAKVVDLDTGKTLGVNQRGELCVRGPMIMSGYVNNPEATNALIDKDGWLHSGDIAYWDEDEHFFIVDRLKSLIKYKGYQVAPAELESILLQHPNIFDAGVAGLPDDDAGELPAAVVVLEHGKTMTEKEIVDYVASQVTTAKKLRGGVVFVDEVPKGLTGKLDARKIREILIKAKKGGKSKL
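Biochemical qHTS of compounds, final roughly 60 µM downward over six points, against 10 nM purified firefly luciferase using Km concentrations of substrates (10 uM D-luciferin, 10 uM ATP) in Tris acetate pH 7.5 buffer; luminescence output.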
* = called active by the depositor; ? = inconclusive; . = no result given; [ ] = remark or other dose. Compounds with a hit are over-represented: about 7.3% of the library has one in this group of screens. The call rests on the fitted dose curve; in most records, active means well fitted curve in the direction sought with a large enough effect; inconclusive means small, poorly fitted or top-dose-only effect, or another doubt; inactive means no such curve, though single readings can be large; an effect the other way counts as inactive or inconclusive. Potency means the concentration at half of the fitted maximal effect.

SMILES	SMN2 splice enh	NPC1 prom act	Luc counter	ELG1 genotox	Rab9 promoter act	FLuc counter
CCOc1ccc(NC(=O)Cn2nnc3c(cnn3-c3ccc(F)cc3)c2=O)cc1	-15%	0%	-2%	-4%	-4%	5%
Cc1ccc(C(=O)Nc2ccc(S(=O)(=O)Nc3cnc4ccccc4n3)cc2)cc1	.	0%	.	14%	5%	27µM*
O=c1oc2ccccc2cc1-c1cn2cc(Cc3ccc(Cl)cc3)sc2n1	-2%	.	.	.	.	-1%
CC(C)(C)CC(C)(C)NCC(=O)Nc1c2c(nc3ccccc13)CCC2	.	-5%	-2%	-7%	-8%	4%
CCOc1ccc(OCc2ccc(C(=O)N3N=C(C(F)F)CC3(O)C(F)F)o2)cc1 (stereo not drawn)	?	28%	-6%	2%	4µM*	-1%
c1ccc(N2CCN(c3nc4cc5c(cc4s3)OCCO5)CC2)cc1	10µM*	?	2%	5%	?	?
C/C(=N\NC(=O)CC#N)c1cc2ccc(O)cc2oc1=O	7%	2%	-1%	0%	-7%	2%
Cc1ccc(N=C2NC(=O)CS2)cc1	47%	1%	-2%	0%	5%	5%[2.3 µM]
COc1cccc(-c2cn3nc(C)c(C)nc3n2)c1	13µM*	2µM*	11µM*	?	2.8µM*	11µM*
COC(=O)c1ccccc1NC(=O)c1cc2ccccc2o1	.	?	.	-1%	?	13µM*
CCC(C)NC(=O)c1ccc2c(SCC(=O)O)c3c(nc2c1)CCCC3 (stereo not drawn)	-10%	-1%	1%	1%	1%	?
O=C(NNC(=S)NC1CCCCC1)c1ccc2c(c1)OCO2	5.6µM*	?	4%	5%	1µM*	?
Cc1cc(NC(=O)c2ccc3c(c2)OCO3)no1	11µM*	2.5µM*	-13%	?	1.6µM*	11µM*
CCCCCOC(=O)c1ccc(OC(=O)c2cncc(Br)c2)cc1	56%	21%	5%	9%	22%	-13%
c1ccc2c(C3=NNC(=NC4CC4)SC3)c[nH]c2c1	2µM*	?	-13%	?	0.63µM*	1.5µM*
COc1cc(Cl)ccc1OCc1cc(C(=O)NCc2cc(C(C)C)no2)no1	.	?	.	?	1.3µM*	9.5µM*
Cc1cccc(Nc2ncccc2C(=O)O)c1C	.	10%	.	11%	2%	21µM*
CCOc1ccc(C(=O)Nc2cccc(C)n2)cc1	5µM*	2µM*	?	?	1µM*	2.4µM*
CN(Cc1ccsc1)C(=O)CCc1nnc(Cc2c[nH]c3ccccc23)o1	.	-2%	2%	3%	-2%	-13%
c1cncc(-c2nc(N3CCOCC3)c3c4c(sc3n2)CCC4)c1	4%	-1%	-1%	0%	-6%	-11%
COc1ccc(S(=O)(=O)Nc2cc(-c3cn4ccccc4n3)ccc2C)cc1	8%	.	.	.	.	?
O=C(CSc1nc(NS(=O)(=O)c2ccccc2)cc(=O)[nH]1)Nc1ccc(F)cc1	13%	-5%	-3%	0%	-1%	7%
O=C(O)CSc1cc(C(=O)c2ccccc2O)cn2c(=O)c3c(-c4ccccc4)csc3nc12	-2%	-4%	-1%	0%	1%	15µM*
N#Cc1ccsc1NC(=O)c1ccc(Cl)c([N+](=O)[O-])c1	.	-2%	.	-1%	9%	6µM*
O=C1c2cccc3c([N+](=O)[O-])ccc(c23)C(=O)N1Cc1cccnc1	-44%	-5%	4%	12%	-31%	-3%
SMILES	SMN2 splice enh	NPC1 prom act	Luc counter	ELG1 genotox	Rab9 promoter act	FLuc counter
COc1cccc(C(=O)OCC(=O)NCc2ccc3c(c2)OCO3)c1OC	.	.	.	0%	.	.
Cc1ccc(C(=O)COC(=O)c2cc(-c3ccc(Cl)cc3)nc3ccccc23)cc1	3%	.	.	.	.	-10%
COC(=O)CCC(C)C1CCC2C3C(C[C@H](O)C12C)C1(C)CC[C@@H](O)CC1C[C@H]3O (stereo partly drawn)	.	.	3%	.	.	.
COc1cc(/C=C/c2nc3ccccc3c(=O)[nH]2)ccc1OC(F)F	.	5µM*	.	27%	?	?
Cc1cccc(-c2noc(-c3ccc4c(c3)OCO4)n2)c1	.	-3%	-5%	3%	-1%	-17%
O=C(Nc1ccc2c(c1)OCCO2)c1cc(F)c(F)cc1Cl	.	2.2µM*	.	?	2.5µM*	12µM*
